High-throughput results as filed in PubChem.
aSyn 5UTR act: Activators via SNCA 5'UTR binding, MLPCN; alpha-synuclein 5'UTR reporter, activators screen; activity score, % (tested at 7.5 µM), hits read low; 300,000 compounds, 7.1% hits; in the data active = activity score below about -60%
* hit, by the source's call. Only a sample is shown.

SMILES	aSyn 5UTR act
Cc1ccc(C(=O)CSc2ccccn2)cc1	-191*
COc1ccccc1-c1cc(C(=O)Nc2ccccc2SC)no1	-96*
Cc1ccc(C)c(NC(=O)c2cc(-c3ccccc3O)n[nH]2)c1	-198*
O=C(c1ccc(Cl)cc1)C(CN1CCCCC1)c1ccccc1 (configuration not stated)	-106*
O=C(Nc1ccccc1)Nc1ccc2nnsc2c1	-145*
O=C(O)c1ccc(-c2nc(-c3ccccc3)cs2)cc1	-140*
CCN(CC)c1ccc(NC(=O)c2ccccc2F)cc1	-411*
Cc1cccn2c1nc(=S)n2C(=O)c1ccco1	-265*
S=C(N/N=C/c1ccc(Cl)c(Cl)c1)Nc1ccccc1Cl	-81*
CCOC(=O)c1c(C)nn(-c2ccc(NC(=O)/C=C/C(=O)O)cc2)c1C	92
O=C1NCCC/C1=N/Nc1cc(F)ccc1F	-113*
Cc1ccc(-c2cc3nc(-c4ccccc4)cc(N)n3n2)cc1	-236*
Cc1cc(O)c(NC(=O)c2ccc(Br)o2)cc1C	-178*
O=C(Nc1ccc(/C=C/c2nc3ccccc3o2)cc1)c1ccc(F)cc1	-117*
O=C(/C=C/c1ccccc1Cl)NCc1cccs1	-101*
COCCCNC(=S)NNC(=S)Nc1ccccc1	-65*
Cc1cc(NO)nc(-c2ccc(Br)cc2)n1	-278*
CC1CCCCN1S(=O)(=O)c1ccc(C(=O)N(CCCN(C)C)c2nc3ccc(Br)cc3s2)cc1 (configuration not stated)	67
CCCc1cc(C(=O)Nc2cccc(Cl)c2C)no1	-150*
CC(C)(C)c1ccc(OCc2ccc(C(=O)NCc3cccnc3)o2)cc1	-133*
c1ccc2oc(-c3ccn[nH]3)cc2c1	-120*
COc1cccc(OCc2cc(/C=N/NC(=O)c3ccn[nH]3)ccc2OC)c1	-71*
O=C(CSc1cccs1)Nc1ccc(Cl)cc1	-116*
O=C(NCc1ccccc1)c1cc(-c2cccc(O)c2)on1	-66*
O=C(c1ccccc1)c1cc([N+](=O)[O-])ccc1N1CCOCC1	101
SMILES	aSyn 5UTR act
CCOc1ccccc1NC(=S)/C(=C(\[O-])c1ccc2c(c1)OCCO2)[n+]1ccc(CC)cc1	-64*
Cn1nnc2cc(C(=O)Nc3ccccc3F)ccc21	-111*
Cc1ccc(OCCCN2CCOCC2)c([N+](=O)[O-])c1	-82*
Cc1cc(N2CCN(C)CC2)ccc1NC(=O)c1c2c(nc3ccccc13)CCN(Cc1ccccc1)C2	92
COc1cccc(CNc2ncc(Br)cc2Br)c1O	-125*
Cc1cc(C)nc(NC(=S)Nc2ccccc2)n1	-84*
N#Cc1c(N2CCCC(O)C2)nc(N)c2c(N)nc3c(c12)CC(=O)N3C12CC3CC(CC(C3)C1)C2 (configuration not stated)	-232*
Cc1ccc(C)n1-n1c(C)nc2sc(-c3ccccc3)cc2c1=O	-105*
O=C(COc1ccc(Cc2ccccc2)cc1)c1ccc(F)cc1	-72*
Fc1ccc(OCc2nc(-c3ccc(Br)o3)no2)c(F)c1	-77*
COc1ccc(/C=C/C(=O)c2cc(F)ccc2OC(=O)c2ccccc2)cc1OC	67
O=C(Nc1ccc([N+](=O)[O-])cn1)c1ccc2c(c1)OCO2	-91*
CCCS(=O)(=O)NCc1cn2c(C)csc2n1	-112*
CC(C)n1cc(/C=N/Nc2ccc(C(=O)O)cc2)c2ccccc21	-79*
Cc1ccc(-c2nnc(CCC(=O)NCC3C4CC5CC(C4)CC3C5)o2)s1 (configuration not stated)	-170*
O=C(c1cc(-c2cccc(O)c2)on1)N1CCCCCC1	-119*
COc1ccc2cc(-c3ccon3)ccc2c1	-172*
CN1CCN(CC(=O)Nc2nc(-c3c[nH]c4ccccc34)cs2)CC1	-62*
COc1ccc(OCC(=O)c2c[nH]c3ccccc23)cc1	-90*
Cc1ccc(-n2nc3c(N4CCC(C(=O)NCCc5ccccc5C)CC4)nnc(C)c3c2C)cc1	72
O=C1CN(C(=O)OCc2ccccc2)c2ccccc2N1	-89*
CCCCOc1ccc(NC(=O)C(=O)NCCCn2ccnc2)cc1	66
Cc1c(/C(O)=C2\C(=O)C(=O)N(CCN(C)C)C2c2ccco2)cnn1-c1ccccc1 (configuration not stated)	-78*
CCOC(=O)c1ccc(-c2ccc(/C=N/NC(=O)Cc3nnc(N)s3)o2)cc1	-83*
Cc1cccnc1NC(=S)Nc1ncccc1C	-119*
SMILES	aSyn 5UTR act
CC1Cc2ccccc2N1C(=O)Cc1cccs1 (configuration not stated)	38
O=C(Nc1ccnc(-c2cccnc2)n1)c1ccc(Cl)c(Cl)c1	-63*
CC1=NN(c2cccc(C(=O)O)c2)C(=O)/C1=C\C=C/c1ccccc1	-64*
Nc1c(Br)cc2oc(-c3ccccc3)nc2c1Br	-179*
COc1ccc(CN2CCN(Cc3cccn3-c3ncccn3)CC2CCO)c(C)c1C (configuration not stated)	60
O=[N+]([O-])c1ccccc1CSc1nc2ccccc2o1	-193*
O=C(Nc1ccccc1)O[C@@H]1C[C@H]2CCC(=O)N3CC[C@@H](C1)[C@@H]23	-136*
Fc1ccc(F)c(C2=NNC(=NCC3CCCO3)SC2)c1 (configuration not stated)	-118*
Cc1ccc(N/C(=C\C(=O)c2ccccc2)C(=O)O)cc1	-158*
COc1ccc(-c2coc3cc(OC)cc(O)c3c2=O)cc1	-130*
COc1cccc(C(=O)/C=C/c2ccc(OCC#N)c(OC)c2)c1	-121*
CCOc1ccccc1NC(=O)c1ccc2[nH]c(C)c(C)c2c1	-91*
Cc1cc(-c2ccccc2)n(-c2ccccc2)n1	-84*
c1cc2c(cc1Nc1nc(-c3ccc4c(c3)OCO4)cs1)OCCO2	-89*
COc1ccc(/C=N/Nc2nnc(-c3ncc[nH]3)c3ccccc23)cc1	-203*
Cc1cccc(-n2ncc3c(NCCCn4ccnc4)ncnc32)c1	-129*
CNC(=O)c1ccc(-c2nc(-c3ccccc3)cs2)cc1	-116*
CN(C)c1ccc(C(=O)NC2CCCc3ccccc32)cc1 (configuration not stated)	-71*
Cc1ccc(O)c(C(=O)CC(=O)c2cccc(F)c2)c1	-85*
O=C(Nc1nccs1)c1ncc(Cl)c(Cl)c1Cl	-76*
O=C(N=C1c2ccccc2CN1c1ccc(F)c(F)c1)c1cccnc1	-84*
COc1ccc(-c2cc(C(=O)Nc3ccc(C)c(N)c3)c3ccccc3n2)cc1	-82*
CC(=O)c1ccc(OCc2cc(C(=O)N(C)C3CCOC3)no2)cc1 (configuration not stated)	-130*
FCCCOc1ccc(/C=N/OCc2c(Cl)cccc2Cl)cc1	-94*
COc1cc2c(cc1NC(=O)CSc1ccccn1)oc1ccccc12	-281*
SMILES	aSyn 5UTR act
COc1ccc2nc(/C=N/NC(=O)CCCCCNC(=O)OC(C)(C)C)ccc2c1	-70*
CC(=O)c1c(C)[nH]c(C(=O)Nc2ccc(C)cn2)c1C	85
CCOc1ccc(C(Nc2cccnc2)c2cc(Cl)c3cccnc3c2O)cc1 (configuration not stated)	67
N/C(=N\OC(=O)C1CCCCC1)c1cccc(Br)c1	-170*
Oc1[nH]c2ccccc2c1C=Nc1ccc2c(c1)OCCO2	-76*
Clc1ccc(-c2nc3ccncc3[nH]2)cc1	-101*
CCn1c(=O)c2cc(C(=O)NC(C)C)sc2c2ccccc21	-79*
